This is an account of results in PubChem BioAssay.

Experiment [1] in a line: inhibitors of CD8+ T cell-vesicle binding, pilot screen, LFA-1/ICAM-1 modulator project, MLPCN validation set, flow cytometry (AID 2523;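 active = response below a set limit, under 55% cells CD8-positive and vesicle-bound, and CD8 cells' 90th-percentile brightness under 279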;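 for vesicle binding response: mean PE anti-B7-1 fluorescence of CD8+ cells relative to row control; 100% = QL9-loaded vesicles with DMSO vehicle in the same plate row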). The settings on record: 2C mouse CD8+ T cells, at 7 µM, stronger effect = lower value; double positive events: measured here: CD8+/vesicle+ event percentage. For orientation: Flow cytometry measures light scatter and fluorescence of single cells or particles in a stream.

The target in experiment [2] is Integrin beta-1 (Homo sapiens) + Integrin alpha-4 (Homo sapiens) (UniProt P13612+P05556). The experiment in a line: inhibition of HUTS-21 binding to VLA-4, pilot screen, VLA-4 allosteric modulator project, U937 cells, HUTS-21 mAb, flow cytometry, validation set (AID 2674).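 Note: antibody binding induced by the VLA-4 ligand LDV present at three times its Kd; 0% = LDV ligand with antibody and no compound and 100% = antibody without LDV.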 The settings on record: HUTS-21 LIBS mAb binding, at 6.7 µM, stronger effect = higher value, binding induced by LDV ligand.

Experiment [3] is described as follows: superoxide lowering in aged yeast cells, pilot screen, validation compound set (AID 2706;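 active = superoxide response below 65% of plate, a cut near 3 SD across the whole screen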;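 note: yeast exposed to compound for one week at 30 degrees C before staining; 100% = mean of all compound wells on the same plate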). Particulars: S. cerevisiae aging, superoxide DHE fluorescence; at 10 µM, stronger effect = lower value.
The target in experiment [4] is Beta-adrenergic receptor kinase 1 (Homo sapiens) (UniProt P25098). The experiment can be described thus: GRK2 binders displacing RNA aptamer, biochemical, validation, human GRK2, bead flow cytometry (AID 488806;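 active = aptamer binding inhibition above 30%, about 3 SD of noise from non-fluorescent compounds; inactive = inhibition at or below 30%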). The settings on record: bead-bound GRK2, FAM-aptamer displacement, at 10 µM, stronger effect = higher value.
Experiment [5] addresses Beta-2 adrenergic receptor (Homo sapiens) (UniProt P07550). The experiment can be described thus: beta2AR agonists driving receptor internalization, pilot screen, cell-based, FAP fluorogen, flow cytometry, validation set (AID 504459;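 active = percent response above 42, roughly 3 SD of non-fluorescent test compounds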;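 note: agonist-driven loss of surface beta2AR via internalization measured by FAP dye flow cytometry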). The settings on record: Am2.2-beta2AR cells, FAP surface receptor flow cytometry; at 10 µM; stronger effect = higher value.
Experiment [6] has as its target AP-2 complex subunit beta (Homo sapiens) (UniProt P63010). The experiment in a line: inhibitors of arrestin peptide binding to AP2, pilot screen, biochemical, validation set, GST-AP2 beads, flow cytometry (AID 504541;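 active = inhibition above 54%, about 3 SD of non-fluorescent compounds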;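 note: AP2 carries R879A mutation and is captured from E. coli lysate; bead-bound FITC arrestin peptide fluorescence measuring arrestin peptide binding to AP2; 0% = DMSO wells and 100% = excess unlabeled arrestin peptide control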). Particulars: FITC arrestin peptide, at 10 µM, stronger effect = higher value, AP2 beta2 appendage fragment, R879A mutant.
Experiment [7] is described as follows: yeast V-ATPase proton transport modulators, S. cerevisiae, pHLuorin, HTS validation (AID 504600; in the data active = response above about 15%;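 note: plate controls were DMSO for no effect and reference compound for full effect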). The settings on record: S. cerevisiae pHLuorin cytosolic pH, at 10 µM, stronger effect = higher value.
Experiment [8] relates to anti-desmoglein-3 scFv antibody binding to human DSG3. The experiment in a line: inhibitors of anti-DSG3 scFv binding to DSG3, pilot screen, biochemical, validation compound set, bead-based, flow cytometry (AID 588368;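 active = binding below the plate cutoff, the plate median minus 3 SD, with a reading above zero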;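 note: signal is the median channel fluorescence of bead-bound GFP antibody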). The settings on record: Protein G beads, DSG3-Fc, scFv-GFP binding, at 10 µM, stronger effect = lower value.
Experiment [9] can be described thus: inhibitors of fungal efflux pumps CDR1, CDR2, MDR1, pilot screen, validation compound set, multiplex, phenotypic (AID 588506;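 active = efflux inhibition above 0.42, the validation set average plus 4 SD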;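 note: Nile Red retained in cells so higher fluorescence means more efflux inhibition; 0 = negative control wells and 1 = enniatin B 25 µM full block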). The settings on record: S. cerevisiae pump-expressing triplex, Nile Red efflux flow cytometry; at 10 µM; stronger effect = higher value; the pumps come from Candida albicans.
The target of experiment [10] is ATP-binding cassette sub-family B member 6 (Homo sapiens) (UniProt Q9NP58). The experiment can be described thus: ABCB6 transporter inhibitors, pilot screen, K562-ABCB6 cells, flow cytometry, validation set (AID 588550;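 active = inhibition above the screen-wide mean plus 3 SD, about 51%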;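 note: 0% = DMSO wells and 100% = benzethonium chloride 70 µM positive control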). Particulars: K562-ABCB6 porphyrin accumulation, 1 h, at 10 µM, stronger effect = higher value.
Experiment [11] is described as follows: promoters of myeloid differentiation in arrested cells, primary screen, cell-based, GFP/MAC1 double positive, flow cytometry, validation set (AID 588685;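 active = differentiation response of at least 50%, scaled between solvent and reference control, from cells with both markers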;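 note: compound exposure lasts four days before antibody staining and flow analysis; 0% = DMSO wells and 100% = 5 µM fulvestrant positive control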). Particulars: ER-HoxA9 marrow cells, stronger effect = higher value, normalized: vehicle 0, fulvestrant 100.

SMILES strings stand for the structures. Activity calls are given as the source filed them.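 Rule for the calls, unless noted: active = inhibition above 50%, about 3 SD of the validation set; inactive = the rest.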

AP-2 complex subunit beta (Homo sapiens), sequence (P63010 whole entry, looked up, the tested form may be a part, one chain of several): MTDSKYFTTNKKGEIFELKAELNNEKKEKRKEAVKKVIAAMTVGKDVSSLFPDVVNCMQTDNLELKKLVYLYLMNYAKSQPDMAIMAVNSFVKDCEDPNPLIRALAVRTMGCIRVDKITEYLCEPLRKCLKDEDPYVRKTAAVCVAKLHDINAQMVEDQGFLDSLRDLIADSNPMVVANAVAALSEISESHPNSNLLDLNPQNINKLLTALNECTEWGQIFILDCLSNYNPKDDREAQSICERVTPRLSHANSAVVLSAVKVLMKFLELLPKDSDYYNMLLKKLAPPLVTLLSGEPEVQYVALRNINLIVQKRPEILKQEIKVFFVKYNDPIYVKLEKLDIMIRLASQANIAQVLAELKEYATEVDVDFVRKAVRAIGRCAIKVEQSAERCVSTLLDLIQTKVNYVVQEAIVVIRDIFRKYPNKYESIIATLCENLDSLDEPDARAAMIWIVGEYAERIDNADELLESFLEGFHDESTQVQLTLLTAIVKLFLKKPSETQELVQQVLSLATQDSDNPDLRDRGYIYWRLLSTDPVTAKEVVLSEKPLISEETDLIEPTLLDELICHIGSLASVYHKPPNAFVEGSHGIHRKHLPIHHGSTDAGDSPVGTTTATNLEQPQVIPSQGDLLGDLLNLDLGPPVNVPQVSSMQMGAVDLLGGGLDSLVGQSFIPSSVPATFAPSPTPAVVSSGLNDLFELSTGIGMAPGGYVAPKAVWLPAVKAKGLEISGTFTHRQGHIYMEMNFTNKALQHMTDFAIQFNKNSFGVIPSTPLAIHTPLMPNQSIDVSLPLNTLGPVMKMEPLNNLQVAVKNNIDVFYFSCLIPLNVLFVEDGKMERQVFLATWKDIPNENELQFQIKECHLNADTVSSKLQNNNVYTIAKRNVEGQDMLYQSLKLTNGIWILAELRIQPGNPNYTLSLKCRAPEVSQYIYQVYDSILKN
Beta-adrenergic receptor kinase 1 (Homo sapiens), sequence (P25098 whole entry, looked up): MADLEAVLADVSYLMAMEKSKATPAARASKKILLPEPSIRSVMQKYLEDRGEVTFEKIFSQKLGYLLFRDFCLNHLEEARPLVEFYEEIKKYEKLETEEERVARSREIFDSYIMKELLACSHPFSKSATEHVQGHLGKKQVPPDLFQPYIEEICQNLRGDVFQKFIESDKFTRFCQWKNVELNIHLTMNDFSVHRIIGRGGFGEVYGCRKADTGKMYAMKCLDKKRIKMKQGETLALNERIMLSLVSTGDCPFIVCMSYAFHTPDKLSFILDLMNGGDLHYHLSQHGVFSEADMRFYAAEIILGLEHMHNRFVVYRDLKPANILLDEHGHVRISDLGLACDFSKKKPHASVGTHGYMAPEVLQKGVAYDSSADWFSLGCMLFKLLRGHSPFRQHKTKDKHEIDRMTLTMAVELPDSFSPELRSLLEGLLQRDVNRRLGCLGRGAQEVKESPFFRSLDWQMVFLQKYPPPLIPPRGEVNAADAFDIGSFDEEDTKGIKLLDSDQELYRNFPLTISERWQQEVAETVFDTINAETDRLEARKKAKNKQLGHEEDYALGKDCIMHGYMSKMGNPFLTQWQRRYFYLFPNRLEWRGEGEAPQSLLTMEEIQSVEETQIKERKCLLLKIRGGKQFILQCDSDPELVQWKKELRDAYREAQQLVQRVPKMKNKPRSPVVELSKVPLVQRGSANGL
ATP-binding cassette sub-family B member 6 (Homo sapiens), sequence (Q9NP58 whole entry, looked up): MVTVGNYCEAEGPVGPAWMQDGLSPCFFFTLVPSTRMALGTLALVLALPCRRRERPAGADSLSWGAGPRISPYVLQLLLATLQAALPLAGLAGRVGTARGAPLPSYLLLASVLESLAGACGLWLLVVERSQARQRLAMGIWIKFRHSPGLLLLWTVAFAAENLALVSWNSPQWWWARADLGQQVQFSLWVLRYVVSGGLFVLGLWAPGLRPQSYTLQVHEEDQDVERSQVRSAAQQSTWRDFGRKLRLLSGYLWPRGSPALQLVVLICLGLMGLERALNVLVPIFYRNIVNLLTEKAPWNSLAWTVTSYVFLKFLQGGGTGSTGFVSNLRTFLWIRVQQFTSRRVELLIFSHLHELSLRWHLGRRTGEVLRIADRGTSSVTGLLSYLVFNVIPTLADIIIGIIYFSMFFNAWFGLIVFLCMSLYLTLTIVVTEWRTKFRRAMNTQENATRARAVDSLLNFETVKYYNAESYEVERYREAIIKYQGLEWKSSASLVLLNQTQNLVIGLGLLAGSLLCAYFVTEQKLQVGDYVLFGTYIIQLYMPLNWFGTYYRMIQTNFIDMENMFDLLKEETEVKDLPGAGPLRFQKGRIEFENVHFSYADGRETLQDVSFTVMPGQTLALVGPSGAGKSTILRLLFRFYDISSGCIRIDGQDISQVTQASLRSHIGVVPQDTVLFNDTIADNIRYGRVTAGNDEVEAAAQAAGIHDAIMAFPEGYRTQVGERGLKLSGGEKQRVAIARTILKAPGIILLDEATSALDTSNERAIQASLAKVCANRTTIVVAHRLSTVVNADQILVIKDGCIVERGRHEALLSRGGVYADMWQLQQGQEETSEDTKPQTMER
Integrin beta-1 (Homo sapiens) + Integrin alpha-4 (Homo sapiens), sequence (P05556 whole entry, looked up): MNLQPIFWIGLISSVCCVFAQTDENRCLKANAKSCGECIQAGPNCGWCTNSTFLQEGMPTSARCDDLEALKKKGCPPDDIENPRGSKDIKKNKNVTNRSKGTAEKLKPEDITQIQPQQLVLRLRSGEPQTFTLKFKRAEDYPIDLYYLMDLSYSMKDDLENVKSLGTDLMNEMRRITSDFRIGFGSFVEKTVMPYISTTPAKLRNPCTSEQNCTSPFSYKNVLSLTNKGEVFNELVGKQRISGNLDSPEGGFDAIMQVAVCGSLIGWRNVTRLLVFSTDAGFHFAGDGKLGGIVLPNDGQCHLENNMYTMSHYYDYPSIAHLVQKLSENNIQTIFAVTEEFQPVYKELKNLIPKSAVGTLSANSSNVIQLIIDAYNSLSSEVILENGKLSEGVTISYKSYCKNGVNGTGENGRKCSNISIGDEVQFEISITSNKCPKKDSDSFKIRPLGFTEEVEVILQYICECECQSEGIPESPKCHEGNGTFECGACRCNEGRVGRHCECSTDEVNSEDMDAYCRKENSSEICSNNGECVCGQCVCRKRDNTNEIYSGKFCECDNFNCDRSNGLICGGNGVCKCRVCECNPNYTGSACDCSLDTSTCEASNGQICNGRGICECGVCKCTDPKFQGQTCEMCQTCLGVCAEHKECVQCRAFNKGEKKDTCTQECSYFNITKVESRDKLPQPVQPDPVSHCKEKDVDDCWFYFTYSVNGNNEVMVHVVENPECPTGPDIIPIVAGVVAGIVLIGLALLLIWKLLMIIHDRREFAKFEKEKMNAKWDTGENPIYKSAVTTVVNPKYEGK
Integrin beta-1 (Homo sapiens) + Integrin alpha-4 (Homo sapiens), sequence (P13612 whole entry, looked up): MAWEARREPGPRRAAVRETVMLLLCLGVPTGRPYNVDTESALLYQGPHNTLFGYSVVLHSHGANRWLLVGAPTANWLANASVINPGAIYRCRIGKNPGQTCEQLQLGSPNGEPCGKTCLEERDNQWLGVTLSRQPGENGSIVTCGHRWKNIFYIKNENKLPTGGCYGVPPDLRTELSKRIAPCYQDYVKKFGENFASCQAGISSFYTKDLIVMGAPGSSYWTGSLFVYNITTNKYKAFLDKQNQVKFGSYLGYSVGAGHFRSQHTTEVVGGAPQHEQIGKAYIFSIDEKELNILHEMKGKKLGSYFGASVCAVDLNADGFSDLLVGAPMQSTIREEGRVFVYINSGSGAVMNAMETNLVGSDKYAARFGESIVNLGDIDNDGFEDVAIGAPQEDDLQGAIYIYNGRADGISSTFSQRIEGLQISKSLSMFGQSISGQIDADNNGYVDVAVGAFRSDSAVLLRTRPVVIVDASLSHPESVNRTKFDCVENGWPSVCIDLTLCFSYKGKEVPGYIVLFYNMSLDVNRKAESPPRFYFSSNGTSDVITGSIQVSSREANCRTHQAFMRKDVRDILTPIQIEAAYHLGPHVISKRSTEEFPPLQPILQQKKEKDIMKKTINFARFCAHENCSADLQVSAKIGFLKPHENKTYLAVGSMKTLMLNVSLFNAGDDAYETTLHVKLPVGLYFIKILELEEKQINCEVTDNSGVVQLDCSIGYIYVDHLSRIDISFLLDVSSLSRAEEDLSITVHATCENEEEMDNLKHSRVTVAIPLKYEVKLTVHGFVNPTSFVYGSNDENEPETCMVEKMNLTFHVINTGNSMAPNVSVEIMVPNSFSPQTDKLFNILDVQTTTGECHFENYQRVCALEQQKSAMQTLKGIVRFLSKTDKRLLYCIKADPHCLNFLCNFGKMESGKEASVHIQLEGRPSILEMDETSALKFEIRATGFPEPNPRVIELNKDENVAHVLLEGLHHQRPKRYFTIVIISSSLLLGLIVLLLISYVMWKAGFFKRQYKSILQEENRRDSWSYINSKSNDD
Beta-2 adrenergic receptor (Homo sapiens), sequence (P07550 whole entry, looked up): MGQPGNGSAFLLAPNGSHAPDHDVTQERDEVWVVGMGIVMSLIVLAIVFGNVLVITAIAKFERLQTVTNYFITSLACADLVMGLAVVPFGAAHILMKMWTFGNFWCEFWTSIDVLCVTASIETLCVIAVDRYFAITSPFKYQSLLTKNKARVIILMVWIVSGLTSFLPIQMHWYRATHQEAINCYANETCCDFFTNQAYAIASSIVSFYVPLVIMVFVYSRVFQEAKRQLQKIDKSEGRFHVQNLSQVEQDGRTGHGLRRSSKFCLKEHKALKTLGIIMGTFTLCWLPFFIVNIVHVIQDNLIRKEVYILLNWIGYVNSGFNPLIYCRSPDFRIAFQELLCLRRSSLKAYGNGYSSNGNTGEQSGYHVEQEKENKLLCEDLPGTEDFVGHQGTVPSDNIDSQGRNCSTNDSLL

What is called inhibition is the drop in the measured response relative to a control, in per cent. For `COc1cccc(OC)c1C(=O)NCCSC1CCCCC1`, the double positive events in experiment [1] stood at 61.3%. In addition, the vesicle binding response in experiment [1] is 68.6% (inactive). Besides, the inhibition was 1.59% (inactive) in experiment [2], -3.95% (inactive) in experiment [6] and -5% (inactive) in experiment [10]. In experiment [3], the superoxide response (% of plate) is 85.2% (inactive). For the same molecule, the aptamer binding inhibition in experiment [4] is 1% (inactive). The results for the response in [5] and in experiment [7] were 0.14% (inactive) and -0.98% (inactive), respectively. In addition, the binding (% of control) in experiment [8] is 104% (inactive). Moreover, in [9], the efflux inhibition (fraction of control) was -0.25 (inactive). Moreover, in experiment [11], the differentiation response is -16.3% (inactive).

Regarding `C[C@]12CCC(=O)C[C@@H]1CC[C@@H]1[C@@H]2CC[C@]2(C)C=CC[C@@H]12`, the double positive events in experiment [1] stood at 51.4%. Besides, the vesicle binding response in experiment [1] is 201% (inactive). Moreover, the inhibition in [2] is 5.36% (inactive); in experiment [6], 2.65% (inactive); in experiment [10], 4% (inactive). In addition, in experiment [3], the superoxide response (% of plate) is 111% (inactive). Further, the aptamer binding inhibition in [4] is 2% (inactive). For the same molecule, in [7], the response is 17% (active). Further, the binding (% of control) in experiment [8] was 103% (inactive). The efflux inhibition (fraction of control) in experiment [9] is 0.1 (inactive). In addition, in [11], the differentiation response is 28.9% (inactive).

`O=C(/C=C/c1ccc2c(c1)OCO2)c1ccccn1` showed a double positive events in experiment [1] of 60.4%. In [1], the vesicle binding response is 181% (inactive). For the same molecule, the inhibition in experiment [2] is 4.84% (inactive); in [6], -13% (inactive); in [10] it was -8% (inactive). The superoxide response (% of plate) in experiment [3] was 89.8% (inactive). Also, the aptamer binding inhibition in experiment [4] was 1% (inactive). Besides, the response in experiment [5] is -23.4% (inactive); in experiment [7] it was -4.66% (inactive). In [8], the binding (% of control) is 102% (inactive). The efflux inhibition (fraction of control) in experiment [9] is 0 (inactive). Also, the differentiation response in experiment [11] is -5.97% (inactive).

Turning to `COc1cc2cc(C(=O)O)n(C)c2c(OC)c1OC`, the double positive events in experiment [1] was 54.5%. Further, the vesicle binding response in experiment [1] was 184% (inactive). In addition, the inhibition was 5.36% (inactive) in experiment [2], 17.7% (inactive) in experiment [6] and 2% (inactive) in experiment [10]. Further, the superoxide response (% of plate) in [3] is 103% (inactive). Also, the aptamer binding inhibition in [4] was -6% (inactive). The response in experiment [7] is -19.4% (inactive). Also, in experiment [8], the binding (% of control) is 106% (inactive). In addition, the efflux inhibition (fraction of control) in experiment [9] was -0.01 (inactive). For the same molecule, in experiment [11], the differentiation response was -3.43% (inactive).

In the case of `COc1ccc(C)cc1S(=O)(=O)Nc1ccc(F)cc1`, the double positive events in experiment [1] is 64.5%. In experiment [1], the vesicle binding response was 172% (inactive). The inhibition in [2] was 5.61% (inactive); in experiment [6] it was 2.42% (inactive); in [10] it was 17% (inactive). Besides, the superoxide response (% of plate) in experiment [3] is 98.8% (inactive). In addition, the aptamer binding inhibition in [4] was 1% (inactive). Moreover, the response was 0.44% (inactive) in experiment [5] and -2.48% (inactive) in experiment [7]. In addition, the binding (% of control) in [8] is 102% (inactive). Also, in experiment [9], the efflux inhibition (fraction of control) was 0.06 (inactive). Besides, the differentiation response in experiment [11] was -3.11% (inactive).

Take `O=C(NCCc1nc2ccccc2[nH]1)c1cccc(Br)c1`: the double positive events in experiment [1] worked out at 72.8%. Moreover, the vesicle binding response in [1] is 224% (inactive). Also, the inhibition in experiment [2] is 11.9% (inactive); in experiment [6] it was -1.76% (inactive); in experiment [10] it was 5% (inactive). The superoxide response (% of plate) in experiment [3] is 92.6% (inactive). The aptamer binding inhibition in [4] is 4% (inactive). The response in experiment [5] is -6.54% (inactive); in experiment [7], 3.78% (inactive). Besides, in experiment [8], the binding (% of control) is 97.8% (inactive). In experiment [9], the efflux inhibition (fraction of control) is -0.1 (inactive). Also, in experiment [11], the differentiation response was 0.8% (inactive).

For `CC(=O)O[C@H]1CC[C@H]2[C@@H]3CCc4cc(O)ccc4[C@H]3CC[C@]12C`, in [1], the double positive events stood at 58.2%. In addition, in experiment [1], the vesicle binding response is 234% (inactive). Moreover, the inhibition in experiment [2] is 15.9% (inactive); in [6], 6.38% (inactive); in [10] it was 5% (inactive). Further, the superoxide response (% of plate) in experiment [3] was 80.4% (inactive). The aptamer binding inhibition in experiment [4] is 1% (inactive). The response in experiment [5] is -33% (inactive); in experiment [7], 2.35% (inactive). Besides, in experiment [8], the binding (% of control) is 101% (inactive). Also, the efflux inhibition (fraction of control) in experiment [9] was 0.21 (inactive). The differentiation response in [11] is -1.05% (inactive).

In experiment [1], `CCCCC[C@H](O)/C=C/[C@@H]1[C@@H](CCCCCCC(=O)O)[C@@H](O)C[C@H]1O` had a double positive events of 55.5%. Further, in experiment [1], the vesicle binding response was 114% (inactive). Further, the values for the inhibition in experiment [2], in experiment [6] and in experiment [10] were 5.36% (inactive), -0.39% (inactive) and 9% (inactive), respectively. Besides, in [3], the superoxide response (% of plate) was 104% (inactive). In experiment [4], the aptamer binding inhibition was 2% (inactive). Further, in experiment [7], the response is 1.43% (inactive). Besides, the binding (% of control) in experiment [8] was 99.8% (inactive). The efflux inhibition (fraction of control) in experiment [9] is 0.29 (inactive). For the same molecule, the differentiation response in [11] is -26% (inactive).

In turn, `CC(=O)N=c1sc(S(N)(=O)=O)nn1C` came in with a double positive events in [1] of 48.1%. Besides, the vesicle binding response in experiment [1] was 166% (inactive). For the same molecule, the inhibition in experiment [2] was -9.57% (inactive); in experiment [6], -6.47% (inactive); in experiment [10], 8% (inactive). Also, the superoxide response (% of plate) in [3] is 97% (inactive). In addition, in experiment [4], the aptamer binding inhibition is 4% (inactive). The response in [7] was -25.8% (inactive). In addition, the binding (% of control) in experiment [8] is 99.6% (inactive). For the same molecule, in experiment [9], the efflux inhibition (fraction of control) was -0.01 (inactive). The differentiation response in experiment [11] is 11.1% (inactive).

In experiment [1], `Cc1oc2c(C)c3oc(=O)c4c(c3cc2c1C)CCCC4` yielded a double positive events of 54.6%. Also, the vesicle binding response in [1] was 32.8% (active). The inhibition in experiment [2] is -22.2% (inactive); in [6], -2.86% (inactive); in experiment [10], 2% (inactive). The superoxide response (% of plate) in [3] is 114% (inactive). For the same molecule, the aptamer binding inhibition in [4] is 3% (inactive). The response in experiment [5] was -4.45% (inactive); in [7] it was 0.57% (inactive). In experiment [8], the binding (% of control) was 89.1% (inactive). Besides, the efflux inhibition (fraction of control) in experiment [9] is -0.2 (inactive). The differentiation response in experiment [11] was 2.2% (inactive).

Regarding `COc1ccc(-c2cc(=O)oc3c(C)c(O)c(CN(C)C)cc23)cc1`, the double positive events in [1] stood at 66%. Besides, in experiment [1], the vesicle binding response is 183% (inactive). In addition, the inhibition in experiment [2] was 9.63% (inactive); in experiment [6], 2.69% (inactive); in [10], 0% (inactive). Further, the superoxide response (% of plate) in experiment [3] is 96.8% (inactive). Further, the aptamer binding inhibition in [4] is 1% (inactive). Also, the values for the response in [5] and in experiment [7] were -14.6% (inactive) and 5.58% (inactive), respectively. Besides, the binding (% of control) in experiment [8] is 98.3% (inactive). The efflux inhibition (fraction of control) in experiment [9] is 0.42 (inactive). Further, the differentiation response in experiment [11] is 2.74% (inactive).

`CC[n+]1ccc2cc(OC)c(OC)cc2c1Cc1ccc(OC)c(OC)c1`: in experiment [1], the double positive events was determined as 64%. In addition, the vesicle binding response in experiment [1] was 174% (inactive). Further, the inhibition in experiment [2] is -10.5% (inactive); in [6] it was -12.4% (inactive); in experiment [10], 6% (inactive). In addition, the superoxide response (% of plate) in experiment [3] was 98.6% (inactive). Moreover, the aptamer binding inhibition in experiment [4] was 2% (inactive). Moreover, the response in experiment [5] is -11.2% (inactive); in [7], -0.56% (inactive). For the same molecule, in [8], the binding (% of control) was 106% (inactive). Further, in [9], the efflux inhibition (fraction of control) was -0.09 (inactive). In experiment [11], the differentiation response was -1.05% (inactive).
